Test [1] is described as follows: compounds binding Alexa647 anti-His antibody – biochemical, small-molecule microarray, 635 nm fluorescence, artefact control for SMM control protein annotation, primary screen (AID 1128).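 Also: score merges feature fluorescence with signal-to-noise for each printed compound spot.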 To be noted: higher = more signal.
Test [2] has as its system Human papillomavirus type 1a E7 protein (residues 1-88). Kind of test: HPV1a E7 small-molecule binders, primary screen, biochemical, small-molecule microarray, residues 1-88, 635 nm (AID 1129). To be noted: small-molecule microarray binding, fluorescence 635 nm; higher = more signal.
The target of test [3] is Focal adhesion kinase 1 (Homo sapiens) (UniProt Q05397). In words: PTK2 protein binding on printed compound slides – biochemical, small-molecule microarray, 635/667 nm fluorescence, BSA, DTT, primary screen (AID 1130).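 Also: composite of spot emission at 667 nm and signal to noise over triplicate slides.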 Conditions: 635 nm fluorescence, higher = more signal.
Focal adhesion kinase 1 (Homo sapiens), sequence (Q05397 whole entry, looked up): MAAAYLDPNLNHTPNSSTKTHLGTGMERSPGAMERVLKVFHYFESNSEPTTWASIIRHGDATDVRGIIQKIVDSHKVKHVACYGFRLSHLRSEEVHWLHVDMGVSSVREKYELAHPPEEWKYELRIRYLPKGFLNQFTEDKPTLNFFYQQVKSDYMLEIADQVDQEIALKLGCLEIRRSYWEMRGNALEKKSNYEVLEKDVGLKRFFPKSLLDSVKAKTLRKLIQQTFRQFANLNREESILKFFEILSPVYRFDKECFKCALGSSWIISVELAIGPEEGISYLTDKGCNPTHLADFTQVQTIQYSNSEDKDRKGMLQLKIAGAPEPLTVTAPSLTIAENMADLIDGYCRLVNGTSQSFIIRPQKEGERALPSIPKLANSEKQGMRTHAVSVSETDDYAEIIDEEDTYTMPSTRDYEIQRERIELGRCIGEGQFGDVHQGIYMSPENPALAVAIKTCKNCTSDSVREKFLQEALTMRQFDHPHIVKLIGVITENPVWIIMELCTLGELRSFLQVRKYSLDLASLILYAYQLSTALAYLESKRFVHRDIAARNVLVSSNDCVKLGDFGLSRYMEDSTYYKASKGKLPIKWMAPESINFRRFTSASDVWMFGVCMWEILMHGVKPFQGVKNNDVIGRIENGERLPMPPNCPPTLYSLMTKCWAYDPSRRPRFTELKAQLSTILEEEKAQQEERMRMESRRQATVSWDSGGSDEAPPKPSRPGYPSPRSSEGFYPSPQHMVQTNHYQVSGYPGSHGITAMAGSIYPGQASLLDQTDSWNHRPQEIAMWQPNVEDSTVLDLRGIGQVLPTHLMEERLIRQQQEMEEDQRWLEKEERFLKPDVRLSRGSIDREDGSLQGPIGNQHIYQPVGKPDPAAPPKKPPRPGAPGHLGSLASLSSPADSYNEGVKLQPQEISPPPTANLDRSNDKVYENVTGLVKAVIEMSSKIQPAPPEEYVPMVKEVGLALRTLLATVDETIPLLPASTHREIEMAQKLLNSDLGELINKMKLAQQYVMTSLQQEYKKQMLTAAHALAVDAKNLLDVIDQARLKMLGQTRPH
Test [4] deals with Fibrinogen (Alexa647-labelled). Kind of test: Alexa647-fibrinogen binding to printed small molecules – biochemical, small-molecule microarray, 635/667 nm fluorescence, artefact control for SMM control-protein annotation, profiling panel (AID 1131).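 Also: z-score merges 667 nm fluorescence with per-spot signal-to-noise over triplicate slides.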 Conditions: fibrinogen-A647 binding fluorescence, higher = more signal.
Test [5] concerns the target Follistatin (Homo sapiens) (UniProt P19883). In words: FST protein binding to printed compounds – biochemical, small-molecule microarray, 635/667 nm fluorescence, primary screen (AID 1132). To be noted: 635 nm fluorescence, higher = more signal.
Test [6] has as its target Fibroblast growth factor 2 (Homo sapiens) (UniProt P09038). In words: basic fibroblast growth factor binding to printed compounds – biochemical, small-molecule microarray, 635/667 nm fluorescence, primary screen (AID 1133). To be noted: FGF2, fluorescence 635/667, higher = more signal.
Test [7] can be described thus: JC-1 mitochondrial potential readout, lung cancer cells – cell-based, A549, JC-1 fluorescence, basal, 24 h, 100 nL, profiling panel (AID 1138).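 Also: A549 lung adenocarcinoma cells under basal conditions with no added stimulus; test concentration not given here.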 Conditions: higher = more signal.
The test system of a further test is Lefty1. In words: Lefty1 protein binding to printed compounds – biochemical, small-molecule microarray, 635/667 nm fluorescence, primary screen (AID 1139). To be noted: fluorescence 635/667, higher = more signal.
Test [8] relates to wheat germ agglutinin (Triticum aestivum), Alexa647-labelled. Kind of test: Alexa647-WGA lectin binding to printed small molecules – biochemical, small-molecule microarray, 635/667 nm fluorescence, artefact control for SMM control-protein annotation, profiling panel (AID 1140).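 Also: score merges 667 nm feature emission with signal to noise over triplicate slides.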 To be noted: WGA-A647 binding, 635 nm fluorescence, higher = more signal.
Test [9] concerns the target Luciferin 4-monooxygenase (Photinus pyralis) (UniProt P08659). Kind of test: inhibition of purified Photinus pyralis luciferase – biochemical, luminescence, purified enzyme, 2006 set, primary screen (AID 1141).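 Also: cell-free assay with purified firefly luciferase at 100 ng per well in PBS; test concentration not given here.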 To be noted: purified firefly luciferase, SteadyGlo luminescence, 30 min; higher = more signal, called active from +8 up or from −8 down.
Test [10] has as its system Wnt5a (protein binding on small-molecule microarray). In words: small molecules binding Wnt5a protein – biophysical, small-molecule microarray, 635/667 nm fluorescence, primary screen (AID 1142).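 Also: fluorescence read at 667 nm with signal to noise per printed feature.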 Conditions: 635 nm fluorescence, higher = more signal.
A short description of test [11]: ATP-based viability of Huh7 replicon cells – cell-based, CellTiter-Glo luminescence, basal, 48 h, cytotoxicity control for HCV replication inhibitor project, primary screen (AID 1143).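 Also: Huh7 hepatoma cells carrying a hepatitis C replication reporter with no stimulus; test concentration not given here.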 Conditions: higher = more signal, called active from +8 up or from −8 down.
A short description of test [12]: Pseudomonas biofilm growth suppression – PAO1 strain, BacTiter-Glo luminescence, LB-PBS, primary screen (AID 1144). Conditions: P. aeruginosa PAO1 biofilm, 12 h, higher = more signal.
Test [13] is described as follows: basal CRE-LacZ reporter activity in PC12 – cell-based, unstimulated, primary screen (AID 1145). To be noted: no forskolin, luminescence, 4.5 h, higher = more signal, called active from +8 up or from −8 down.
A short description of test [14]: forskolin-driven CRE-LacZ activity in PC12 – cell-based, CRE-LacZ reporter, forskolin-stimulated, primary screen (AID 1146).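 Also: PC12 cells with 6xCRE LacZ reporter stimulated by forskolin 10 µM; beta-galactosidase reporter signal reflecting CREB driven transcription.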 Conditions: luminescence, 4.5 h, higher = more signal, called active from +8 up or from −8 down.
For test [15], the target named is Streptavidin (Streptomyces avidinii) (UniProt P22629). Kind of test: compounds binding control protein streptavidin – biophysical, small-molecule microarray, 635/667 nm fluorescence, artefact control for SMM compound annotation, primary screen (AID 1147).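 Also: signal reflects streptavidin binding to arrayed compounds as a control protein.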 Conditions: higher = more signal.
Streptavidin (Streptomyces avidinii), sequence (P22629 whole entry, looked up): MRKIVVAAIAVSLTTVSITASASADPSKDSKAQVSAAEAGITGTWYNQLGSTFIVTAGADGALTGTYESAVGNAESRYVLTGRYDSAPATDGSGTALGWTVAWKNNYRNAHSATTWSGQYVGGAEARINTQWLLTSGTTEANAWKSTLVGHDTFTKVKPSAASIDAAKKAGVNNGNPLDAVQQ
Test [16] is described as follows: probe aInhba binding on compound microarray – biochemical, small-molecule microarray, 635/667 nm fluorescence, primary screen (AID 1148).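 Also: score merges 667nm spot fluorescence with signal-to-noise for antibody binding to printed compounds.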 Conditions: higher = more signal.
The target of test [17] is Torsin-1A (Homo sapiens) (UniProt O14656). In words: TOR1A wild-type binding on microarray – cell lysate, small-molecule microarray, lysate, 635/667 nm, primary screen (AID 1149). Conditions: COS7 hTOR1A-WT lysate, 635 nm fluorescence, higher = more signal.
Torsin-1A (Homo sapiens), sequence (O14656 whole entry, looked up): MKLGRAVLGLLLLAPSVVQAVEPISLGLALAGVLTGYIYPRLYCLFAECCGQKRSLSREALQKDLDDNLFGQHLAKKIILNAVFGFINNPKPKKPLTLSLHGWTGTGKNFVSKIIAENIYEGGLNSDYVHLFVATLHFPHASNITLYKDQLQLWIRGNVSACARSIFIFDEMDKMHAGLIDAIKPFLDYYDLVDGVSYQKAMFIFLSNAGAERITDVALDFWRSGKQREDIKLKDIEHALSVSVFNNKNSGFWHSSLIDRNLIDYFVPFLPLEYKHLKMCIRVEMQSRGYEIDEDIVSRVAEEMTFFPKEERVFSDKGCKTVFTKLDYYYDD
The target is the same in test [18]. Kind of test: torsin A mutant lysate binding on microarrays – cell lysate, small-molecule microarray, COS7 lysate, 635/667 nm fluorescence, primary screen (AID 1150).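 Also: score pools 667 nm emission and signal to noise measuring lysate protein binding.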 Conditions: COS7 hTOR1A mutant lysate, 635 nm fluorescence, higher = more signal.
The test system of test [19] is Sonic hedgehog protein (Shh). Kind of test: Sonic hedgehog microarray binding compounds – biochemical, small-molecule microarray, 635/667 nm fluorescence, primary screen (AID 1151).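 Also: Shh protein binding to compounds spotted on small-molecule microarray slides; score combines spot fluorescence intensity with signal-to-noise across triplicate slides.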 Conditions: 635 nm fluorescence, higher = more signal.

Activity calls are given as the source filed them. Unless noted, no rule for the calls is given here.

Luciferin 4-monooxygenase (Photinus pyralis), sequence (P08659 whole entry, looked up): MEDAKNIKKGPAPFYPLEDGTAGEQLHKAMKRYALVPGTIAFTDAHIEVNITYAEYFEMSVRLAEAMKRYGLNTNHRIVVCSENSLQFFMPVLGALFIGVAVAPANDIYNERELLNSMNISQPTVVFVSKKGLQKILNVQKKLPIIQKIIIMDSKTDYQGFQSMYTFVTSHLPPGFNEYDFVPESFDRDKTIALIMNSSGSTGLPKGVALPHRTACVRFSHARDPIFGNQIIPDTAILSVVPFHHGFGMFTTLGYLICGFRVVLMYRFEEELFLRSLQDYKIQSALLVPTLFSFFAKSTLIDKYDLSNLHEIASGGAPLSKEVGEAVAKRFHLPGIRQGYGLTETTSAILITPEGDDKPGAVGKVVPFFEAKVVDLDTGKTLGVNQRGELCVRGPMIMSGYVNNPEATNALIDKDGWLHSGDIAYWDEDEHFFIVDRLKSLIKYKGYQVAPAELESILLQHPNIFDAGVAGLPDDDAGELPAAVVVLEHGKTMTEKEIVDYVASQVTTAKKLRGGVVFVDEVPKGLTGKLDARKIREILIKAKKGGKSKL
Fibroblast growth factor 2 (Homo sapiens), sequence (P09038 whole entry, looked up): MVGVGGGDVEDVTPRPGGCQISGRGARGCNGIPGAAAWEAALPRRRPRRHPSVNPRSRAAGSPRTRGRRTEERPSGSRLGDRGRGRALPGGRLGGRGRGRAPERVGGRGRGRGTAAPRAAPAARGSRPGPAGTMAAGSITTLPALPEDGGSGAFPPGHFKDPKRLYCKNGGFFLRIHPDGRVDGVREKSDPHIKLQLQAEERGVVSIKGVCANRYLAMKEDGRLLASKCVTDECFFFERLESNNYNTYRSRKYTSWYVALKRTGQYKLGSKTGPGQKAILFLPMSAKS
Follistatin (Homo sapiens), sequence (P19883 whole entry, looked up): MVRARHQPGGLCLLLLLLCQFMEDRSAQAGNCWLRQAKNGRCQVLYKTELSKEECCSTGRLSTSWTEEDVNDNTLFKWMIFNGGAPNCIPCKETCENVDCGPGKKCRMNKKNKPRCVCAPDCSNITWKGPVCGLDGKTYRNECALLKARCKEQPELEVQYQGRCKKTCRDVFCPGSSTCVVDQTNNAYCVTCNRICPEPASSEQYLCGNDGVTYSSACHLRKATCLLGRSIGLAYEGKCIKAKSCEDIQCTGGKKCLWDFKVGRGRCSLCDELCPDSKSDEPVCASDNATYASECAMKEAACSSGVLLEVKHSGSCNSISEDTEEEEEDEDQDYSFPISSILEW

`CN1C(=O)[C@@]2(CCC(=O)OC(C)(C)C)N=C(c3ccc(OCCCO)cc3)O[C@H]2c2ccccc21`: the composite z-score in [1] worked out at 1.87; in [2], 1.17; in test [3] it was 0.102; in [4], 0.411; in test [5], 1.36; in [6], 0.611. Also, the composite z-score was 0.369 in the test with Lefty1; 0.761 in [8]; 0.0942 in test [10]; -0.235 in [15]; 0.0649 in test [16]; -0.132 with Torsin-1A (Homo sapiens) [17]. Moreover, the values for the composite z-score (with Torsin-1A (Homo sapiens) [18]; in test [19]) were 0.43 and 1.5, respectively. Moreover, the z-score in [7] is 1.33; in [9], -2.62 (inactive); in [11] it was -4.68 (inactive); in test [12] it was -1.73 (inactive); in test [13], 0.652 (inactive); in test [14], -1.92 (inactive).

For the compound `O=C1O[C@@H](c2ccccc2)[C@@H](c2ccccc2)N2[C@@H](c3ccccc3OCCO)[C@]3(C(=O)Nc4ccc(C#CCCO)cc43)[C@@H](C(=O)O)[C@H]12`, the composite z-score was found to be 2.14 in [1]; 1.18 in test [2]; 0.459 in [3]; 0.923 in test [4]; 0.89 in test [5]; 0.598 in test [6]. The composite z-score with Lefty1 came to 1.37; in [8], 0.365; in test [10] it was 0.44; in test [15], 0.618; in [16], 1.43; in the test with Torsin-1A (Homo sapiens) [17], 0.536. Further, the composite z-score with Torsin-1A (Homo sapiens) [18] stood at 0.925; in test [19], 0.517. The z-score in [7] is -0.406; in [9], -0.703 (inactive); in [11], -5.04 (inactive); in [12] it was -0.923 (inactive); in test [13], -0.465 (inactive); in test [14] it was 1.6 (inactive).

Regarding `C#CCCCON=C1C[C@@H](O)[C@@H](O)[C@@H]2[C@@H]3C(=O)N(c4cccc(Oc5ccccc5)c4)C(=O)[C@@H]3CC[C@@H]12`, the composite z-score was -0.0428 in [1]; 1 in test [2]; 0.181 in test [3]; 0.945 in test [4]; 0.304 in [5]; 0.224 in [6]. Further, the composite z-score with Lefty1 is 0.481; in test [8] it was 0.632; in test [10], 0.0741; in test [15] it was 0.766; in test [16], -0.128; in the test with Torsin-1A (Homo sapiens) [17] it was -0.0313. In addition, the values for the composite z-score (with Torsin-1A (Homo sapiens) [18]; in test [19]) were 0.112 and 0.277, respectively. In addition, the z-score in test [7] is -0.786; in [9], 1.02 (inactive); in test [11], 0.317 (inactive); in test [12], 0.000705 (inactive); in [13], 2.16 (inactive); in [14], 0.427 (inactive).

Take `COC(=O)[C@@H]1CC[C@H](C)[C@@H](c2ccc(C)cc2)N1C(=O)c1ccc(C=NOC(C)CN2CCCCc3nc(C)c(C)cc32)cc1` (stereo not given in full): the composite z-score in test [1] is 0.444; in test [2], -0.732; in test [3] it was 0.0369; in [4], 0.469; in test [5], 0.114; in [6], 0.222. The composite z-score in the test with Lefty1 is 0.847; in test [8], 0.0329; in test [10], 0.595; in test [15], 0.48; in [16] it was -0.0791; with Torsin-1A (Homo sapiens) [17], -0.269. In addition, the values for the composite z-score (with Torsin-1A (Homo sapiens) [18]; in [19]) were -0.332 and 0.328, respectively. Further, the z-score is 2.32 in test [7]; 0.662 (inactive) in test [9]; -3.62 (inactive) in [11]; -0.356 (inactive) in test [12]; 1.81 (inactive) in [13]; 1 (inactive) in [14].

In the case of `CC(C)(C)N1C(=O)[C@H]2[C@H]3[C@H](O)[C@H](O)CC(=NOCc4ccccc4)[C@@H]3CC[C@H]2C1=O`, the composite z-score in test [1] is 0.94; in [2], 0.808; in test [3], -0.0913; in test [4], 0.921; in [5], 0.785; in test [6] it was 0.742. Further, the composite z-score in the test on Lefty1 is 0.744; in test [8], 0.441; in test [10], 0.351; in test [15], 0.33; in [16], -0.0986; with Torsin-1A (Homo sapiens) [17] it was 0.678. Besides, the composite z-score with Torsin-1A (Homo sapiens) [18] amounted to 0.119; in [19] it was 1.26. In addition, the z-score was 0.0533 in test [7]; -1 (inactive) in test [9]; -0.939 (inactive) in test [11]; 0.614 (inactive) in test [12]; 0.16 (inactive) in test [13]; 0.479 (inactive) in test [14].

On to `CC(C)(C)N1C(=O)[C@H]2[C@H]3[C@H](O)[C@H](O)CC(=NO[C@@H]4O[C@H](CO)[C@@H](O)[C@H](O)[C@H]4O)[C@@H]3CC[C@H]2C1=O`, for which the composite z-score in test [1] was determined as 1.14; in [2], 1.08; in [3] it was 1.04; in test [4] it was 0.747; in [5], 1.09; in [6], 0.762. The composite z-score in the test on Lefty1 is 1.13; in test [8], 0.398; in [10], 0.324; in test [15] it was -0.223; in [16], 0.0051; with Torsin-1A (Homo sapiens) [17], 0.217. For the same compound, the composite z-score with Torsin-1A (Homo sapiens) [18] worked out at 0.254; in [19], 1.53. The z-score was -0.0208 in test [7]; 0.0997 (inactive) in test [9]; -2.45 (inactive) in [11]; 0.0108 (inactive) in test [12]; 0.518 (inactive) in [13]; 0.217 (inactive) in [14].

Values taken from PubChem BioAssay.
